In PubChem BioAssay (NCATS) one finds Potency, outcome and activity change, negative = inhibition data, which are given here for eight compounds.

Assay [1] is described as follows: qHTS for Inhibitors of the Functional Ribonucleoprotein Complex (vRNP) of Lassa (LASV) Arenavirus: LASV Primary Screen - GLuc reporter signal (AID 1347082; calls by dose curve; tested in HEK293 reporter line; further: nearly all actives have a fitted effect of over 60% in size; further: potency means the concentration at half of the fitted maximal effect; on activity change, negative = inhibition: on the % scale 0 is the no-effect control and ±100 the full control effect).
Assay [2] in a line: qHTS for Inhibitors of the Functional Ribonucleoprotein Complex (vRNP) of Lassa (LASV) Arenavirus: Viability assay - alamar blue signal for LASV Primary Screen (AID 1347083; calls by dose curve; tested in HEK293 reporter line; further: nearly all actives have a fitted effect of over 80% in size; further: potency means the concentration at half of the fitted maximal effect). Background: Quantitative high-throughput screening tests each substance at several concentrations.
Assay [3] has as its target Nucleoprotein (Lymphocytic choriomeningitis virus (strain Armstrong)) (UniProt P09992). The experiment in a line: qHTS for Inhibitors of the Functional Ribonucleoprotein Complex (vRNP) of Lymphocytic Choriomeningitis Arenaviruses (LCMV): LCMV Primary Screen - GLuc reporter signal (AID 1347086). Further: nearly all actives have a fitted effect of over 70% in size. Further: potency means the concentration at half of the fitted maximal effect. On activity change, negative = inhibition: on the % scale 0 is the no-effect control and ±100 the full control effect.
Assay [4] in a line: Primary qHTS for inhibitors of SARS-S pseudo-typed particle cell entry (AID 1479145). Further: on the % scale 0 is the no-effect control and ±100 the full control effect; nearly all actives have a fitted effect of over 45% in size.
The nature of assay [5]: Primary qHTS for Huh7 cytotoxicity: counterscreen for inhibitors of MERS-S pseudotyped particle cell entry (AID 1479147). As to conditions: outcome: dose series up to 57.1 µM unless noted.
A short description of assay [6]: Primary qHTS for inhibitors of MERS-S pseudo-typed particle cell entry (AID 1479149). Further: nearly all actives have a fitted effect of over 60% in size. On activity change, negative = inhibition: on the % scale 0 is the no-effect control and ±100 the full control effect.
Assay [7] is described as follows: Primary qHTS for Vero E6 cytotoxicity: counterscreen for inhibitors of SARS-S pseudo-typed particle cell entry (AID 1479150). Further: on the % scale 0 is the no-effect control and ±100 the full control effect. As to conditions: outcome: dose series up to 57.1 µM unless noted.
Assay [8] is described as follows: Cytotoxicity counterscreen for inhibitors of SARS-CoV-2 cell entry (AID 1645845). Further: on the % scale 0 is the no-effect control and ±100 the full control effect; nearly all actives have a fitted effect of over 50% in size. Put shortly:
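HEK293-ACE2 cells (Expi293F stably expressing human ACE2) seeded overnight, then compound for 1 h plus 48 h at 37C. Viability as ATP content by luminescence; normalized to wells with cells and media-only wells.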

A short description of assay [9]: Primary qHTS to identify inhibitors of SARS-CoV-2 cell entry (AID 1645846). Further: nearly all actives have a fitted effect of over 45% in size. As to conditions: activity change, negative = inhibition: at 57.1 µM (top of the series) unless noted. Put shortly: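 Data are normalized to wells receiving SARS-CoV-2-S pseudoparticles and those given bald particles. Entry signal was luciferase luminescence in stable hACE2 Expi293F cells, 48 hr post-infection, after 1 hr compound pretreatment.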

The target in assay [10] is Alpha-galactosidase (Coffea arabica) (UniProt Q42656). The assay can be described thus: Counterscreen for Glucocerebrosidase Inhibitors: qHTS Assay for Coffee Bean alpha-Galactosidase at pH 4.5 (AID 957; active means well fitted curve in the direction sought with a large enough effect; an effect the other way counts as inactive or inconclusive;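 further: plate controls were enzyme alone for no effect and no enzyme for full effect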). Put shortly:
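Green coffee bean enzyme (2 nM final) was incubated with compounds (0.7 nM to 77 uM) and 4-methylumbelliferyl alpha-D-galactopyranoside (80 uM final) in 50 mM citric acid, 0.005% Tween-20, pH 4.5, 20 min at room temperature; AC50 from Hill fits.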
In general terms: Counterscreens check selectivity or assay interference.

Assay [11] shares this target. The experiment in a line: Counterscreen for Glucocerebrosidase Inhibitors: qHTS Assay for Coffee Bean alpha-Galactosidase at pH 5.9 (AID 998; active means well fitted curve in the direction sought with a large enough effect; an effect the other way counts as inactive or inconclusive;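 further: plate controls were uninhibited enzyme for no effect and no-enzyme basal signal for full effect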). Put shortly:
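Green coffee bean enzyme (2 nM) with 4-methylumbelliferyl alpha-D-galactopyranoside (80 uM) in 50 mM citric acid, 0.005% Tween-20, pH 5.9, 20 min at room temperature; compounds 0.7 nM–77 uM. Stopped at pH 10, fluorescence Ex365/Em440; Hill-fit AC50.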

A short description of assay [12]: qHTS for Inhibitors of the Functional Ribonucleoprotein Complex (vRNP) of Lymphocytic Choriomeningitis Arenaviruses (LCMV): Viability assay - alamar blue signal for LCMV Primary Screen (AID 1347085; calls by dose curve; tested in HEK293 reporter line; further: on the % scale 0 is the no-effect control and ±100 the full control effect; nearly all actives have a fitted effect of over 80% in size).
Assay [13] is described as follows: Inducers of the Endoplasmic Reticulum Stress Response (ERSR) in human glioma: Validation (AID 504836; active means well fitted curve in the direction sought with a large enough effect; an effect the other way counts as inactive or inconclusive; further: 0% is about no effect). Put shortly: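 Stably transfected U87-MG glioma cells carrying a GRP78-based luciferase sensor; 16 h compound incubation. Luminescence end-point read 10 min after Bright-Glo addition at room temperature.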

Several values for one entry are separate records, joined by “and”; a condition that tells them apart may be missing. Identical values can stand only once. Records with an inconclusive call do not appear. Activity calls are given as the source filed them. Unless noted, the call rests on the fitted dose curve.

Sequence of Alpha-galactosidase (Coffea arabica) (Q42656 whole entry, looked up): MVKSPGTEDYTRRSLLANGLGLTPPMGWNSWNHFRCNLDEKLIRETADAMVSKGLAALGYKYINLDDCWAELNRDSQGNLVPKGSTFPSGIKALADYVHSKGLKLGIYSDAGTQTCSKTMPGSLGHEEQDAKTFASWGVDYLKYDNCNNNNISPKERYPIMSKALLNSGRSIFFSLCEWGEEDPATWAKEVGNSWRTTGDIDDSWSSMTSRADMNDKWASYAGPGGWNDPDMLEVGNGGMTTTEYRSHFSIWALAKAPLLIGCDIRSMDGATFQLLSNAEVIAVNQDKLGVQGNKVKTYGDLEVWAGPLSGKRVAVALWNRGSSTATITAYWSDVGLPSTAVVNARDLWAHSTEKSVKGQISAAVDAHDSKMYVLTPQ
Sequence of Nucleoprotein (Lymphocytic choriomeningitis virus (strain Armstrong)) (P09992 whole entry, looked up): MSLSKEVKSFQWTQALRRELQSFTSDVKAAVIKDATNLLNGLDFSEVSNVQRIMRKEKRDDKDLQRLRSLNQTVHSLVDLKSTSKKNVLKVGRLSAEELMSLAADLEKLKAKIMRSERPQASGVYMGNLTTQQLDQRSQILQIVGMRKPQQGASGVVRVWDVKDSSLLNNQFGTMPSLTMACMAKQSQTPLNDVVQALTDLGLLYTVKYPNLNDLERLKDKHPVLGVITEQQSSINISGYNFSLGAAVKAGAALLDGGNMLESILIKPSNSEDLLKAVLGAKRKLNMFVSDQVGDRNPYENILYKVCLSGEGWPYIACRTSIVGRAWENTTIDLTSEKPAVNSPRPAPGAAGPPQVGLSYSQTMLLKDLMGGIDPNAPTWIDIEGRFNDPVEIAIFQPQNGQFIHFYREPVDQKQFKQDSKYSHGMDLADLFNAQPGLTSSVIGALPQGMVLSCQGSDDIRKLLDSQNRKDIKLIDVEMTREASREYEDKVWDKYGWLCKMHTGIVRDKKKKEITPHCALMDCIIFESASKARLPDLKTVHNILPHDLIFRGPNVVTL

Turning to `Oc1ccc(-c2ccc(-c3cc(Nc4cccc(CNC5CC5)c4)n[nH]3)cc2)c(O)c1`, the values for the Potency in assay [1], in assay [2] and in assay [3] were 24.3 µM (active), 3.06 µM (active) and 12.2 µM (active), respectively.
In the case of `CC(=O)O[C@@H]1/C=C/[C@](C)(O)C[C@@H](C)C/C=C/[C@H]2[C@H](O)C(C)=C(C)[C@H]3[C@H](Cc4ccccc4)NC(=O)[C@@]123`, the Potency result in [1] and in [3] was “inactive” each time. Also, the Potency in [2] is 2 µM (active).
On to `CC#CCn1c(N2CCC[C@@H](N)C2)nc2c1c(=O)n(Cc1nc(C)c3ccccc3n1)c(=O)n2C`, for which the Potency result in assay [1], in assay [2], in assay [3], in assay [4], in [6] and in [8] was “inactive” throughout. Also, the outcome in assay [5] and in [7] was inactive. The activity change, negative = inhibition in assay [9] was -18.4% and -12.2%.
As for `O=C1NC(=O)C(c2cnc3ccccn23)=C1c1cn2c3c(cccc13)CN(C(=O)N1CCOCC1)CC2`, the Potency result in assay [1], in assay [3] and in [8] was “inactive” throughout. In addition, the Potency in assay [2] is 6.85 µM (active).
Consider `O=C1c2ccccc2C(=O)N1Cc1ccccc1`, for which the Potency result in [1], in assay [2] and in assay [3] was “inactive” throughout.
On to `C=C[C@H]1CN2CC[C@@H]1C[C@@H]2[C@@H](O)c1ccnc2ccc(OC)cc12`, for which the call in assay [10] and in assay [11] was inactive. Besides, the Potency result in [1], in assay [2] and in [12] was “inactive” each time.
As for `CCCCCC[C@@H](O)C/C=C\CCCCCCCC(=O)O`, the Potency result in assay [1], in assay [2], in [3], in [6] and in assay [8] was “inactive” throughout. Further, the outcome in [5] and in [7] was inactive. In addition, the activity change, negative = inhibition in [9] was -16.6%.
Take `NC[C@@H]1O[C@H](C23CC4CC(CC(C4)C2)C3)Cc2c1ccc(O)c2O`: the call in assay [10], in [11] and in assay [13] was inactive. The Potency result in [1], in assay [2] and in assay [12] was “inactive” each time.
